Measured values published in PubChem BioAssay.
For part of these data: Entries with a potency or affinity are not part of this list. Calls of active or inactive are those of the source.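 How the source made its calls, unless noted: active means primary screen activator hit with a dose response curve and TRPC4 channel activation at any tested dose; inactive means no activation, no dose response, or not a primary hit.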

Experiments:
[1] = test system: TRPC4 beta (transient receptor potential cation channel C4), mouse; assay: TRPC4 cation channel opening, retest – cell-based, Fluo4 calcium, HEK293 TRPC4beta/mu-opioid, duplicates, 10 µM, confirmation (AID 2426;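 active means fluorescence ratio normalized to control raised more than 50% in primary screen plus both repeat runs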); settings: Fluo4 calcium fluorescence, at 10 µM; active compounds read high
[2] = test system: transient receptor potential cation channel C4 beta (TRPC4), mouse; assay: TRPC4 cation channel opening, second retest – cell-based, second round, Fluo4, HEK293 TRPC4beta/mu-opioid, 1 µM, confirmation (AID 2461;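 active means primary screen active and over 50% activation in each of two duplicate runs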); settings: Fluo4 calcium fluorescence, at 1 µM; active compounds read high
[3] = test system: TRPC4 (transient receptor potential cation channel C4 beta), mouse; assay: potentiation of DAMGO EC20 TRPC4 response – cell-based, second round, Fluo-4, HEK293 TRPC4beta/mu-opioid, 1 µM, confirmation (AID 2554;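 active means primary screen hit whose fluorescence ratio, in both repeats, exceeds the weak agonist control mean by 3 SD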); settings: DAMGO EC20, Fluo-4 calcium flux, at 1 µM; active compounds read high
[4] = test system: TRPC4 beta (transient receptor potential cation channel C4), mouse; assay: potentiation of DAMGO EC20 TRPC4 response – cell-based, Fluo-4, HEK293 TRPC4beta/mu-opioid, confirmation (AID 2555;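 active means primary screen hit whose calcium fluorescence ratio, in both repeats, exceeds the weak agonist control mean by 3 SD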); settings: DAMGO EC20, Fluo-4 calcium flux, at 10 µM; active compounds read high
[5] = biological target: Short transient receptor potential channel 4 (Mus musculus) (UniProt Q9QUQ5); assay: blockers of DAMGO-evoked TRPC4 calcium flux – cell-based, Fluo4, HEK293 TRPC4beta/mu-opioid, confirmation (AID 2636;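 active means calcium signal cut by more than 3 SD below the full-agonist control yet still positive, in both repeats and the earlier primary screen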); settings: at 10 µM; active compounds read high
[6] = biological target: Short transient receptor potential channel 4 (Mus musculus) (UniProt Q9QUQ5); assay: blockers of DAMGO-evoked TRPC4 calcium flux – cell-based, second round, Fluo4, HEK293 TRPC4beta/mu-opioid, 1 µM, confirmation (AID 2637;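 active means calcium signal ratio cut to more than 3 SD under the fully stimulated control mean yet still positive, in both repeats and the primary screen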); settings: at 1 µM; active compounds read high
[7] = biological target: Short transient receptor potential channel 4 (Mus musculus) (UniProt Q9QUQ5); assay: calcium entry via TRPC4 opening agents – cell-based, HEK293 TRPC4/mu-opioid, Fluo-4 calcium, dose response (AID 434937)
[8] = biological target: Short transient receptor potential channel 4 (Mus musculus) (UniProt Q9QUQ5); assay: potentiation of DAMGO-evoked TRPC4 calcium signal – cell-based, HEK293 TRPC4/mu-opioid, Fluo-4 calcium, EC20 DAMGO, dose response (AID 434941;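 active means earlier screen potentiator hit that boosts the TRPC4 ion channel at some dose, with a dose response; inactive means no potentiation, no dose response, or not a prior hit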;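 further: calcium entry triggered by an EC20 dose of DAMGO at the co-expressed mu-opioid receptor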)
[9] = biological target: Short transient receptor potential channel 4 (Mus musculus) (UniProt Q9QUQ5); assay: block of DAMGO-driven TRPC4 calcium entry – cell-based, HEK293 TRPC4/mu-opioid, Fluo-4 calcium, dose response (AID 434942;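 active means primary screen inhibitor hit that blocks the TRPC4 channel at some tested dose, yielding a dose curve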)
[10] = biological target: Short transient receptor potential channel 6 (Mus musculus) (UniProt Q61143); assay: TRPC6 blockade by TRPC4 inhibitor hits – cell-based, HEK293, membrane potential dye, duplicate, selectivity assay for TRPC4 inhibitor project, confirmation (AID 434948;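 active means active in primary screen and both duplicates, each dropping signal beyond three positive-control SD with fluorescence still positive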); settings: HEK293 TRPC6, membrane potential dye fluorescence, at 10 µM, stimulated with maximal-effect acetylcholine; active compounds read high
[11] = biological target: Short transient receptor potential channel 6 (Mus musculus) (UniProt Q61143); assay: TRPC6 opening by TRPC4 activator hits – cell-based, HEK293, membrane potential dye, duplicate, selectivity assay for TRPC4 activator project, confirmation (AID 434950;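 active means membrane potential signal rise above negative control mean plus 3 SD in both duplicates, also active in the earlier TRPC4 screen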); settings: HEK293 TRPC6, membrane potential fluorescence, at 10 µM; activation: active compounds read high; outcome: activation
[12] = biological target: Short transient receptor potential channel 6 (Mus musculus) (UniProt Q61143); assay: positive modulators of mouse TRPC6 channel – HEK293 cells, membrane potential dye, duplicate, selectivity assay for TRPC4 potentiator project, confirmation (AID 434952;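 active means compound raising the membrane signal above positive-control mean plus 3 SD in both repeats, and a primary screen hit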); settings: HEK293 TRPC6, membrane potential dye fluorescence, at 10 µM, maximal acetylcholine added after compound; active compounds read high
[13] = biological target: Short transient receptor potential channel 4 (Mus musculus) (UniProt Q9QUQ5); assay: calcium flux activators in TRPC4/5HT1a cells, counter-screen for TRPC4 activator project, cell-based, second counter screen, HEK293 TRPC4/5HT1a, Fluo-4 (AID 434977;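 active means calcium signal rise above buffer-control mean plus 5 SD in both duplicates, and also a hit in the primary screen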); settings: Fluo-4 calcium flux, at 10 µM; active compounds read high
[14] = serotonin-gated TRPC4 signal block – cell-based, second counter screen, HEK293 TRPC4/5HT1a, Fluo-4, counter-screen for TRPC4 inhibitor project, confirmation (AID 434978;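 active means primary screen active whose calcium signal fell more than 3 SD beyond the full-serotonin control mean in both duplicate plates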;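 further: serotonin given first at submaximal then at maximal dose after compound preincubation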); settings: Fluo-4 calcium flux, at 10 µM, serotonin added to trigger calcium flux; active compounds read high
[15] = test system: TRPC4 (mouse), co-expressed with 5HT1a in HEK293; assay: enhancement of serotonin-evoked TRPC4 response – cell-based, second counter screen, HEK293 TRPC4/5HT1a, Fluo-4, counter-screen for TRPC4 potentiator project, confirmation (AID 434979;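 active means signal rise over 3 SD above mean of control wells given weak agonist, in both repeats and first screen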); settings: Fluo-4 calcium flux, at 10 µM, serotonin added at its EC20 dose; active compounds read high
[16] = nonspecific calcium rise without TRPC4 – cell-based, HEK293 mu-opioid receptor line, counter-screen for TRPC4 activator project, confirmation (AID 449723;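 active means hit in primary screen, with calcium signal over 5 SD above buffer well mean in both duplicates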;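 further: counter screen cells carry the mu-opioid receptor alone and lack TRPC4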); settings: HEK293 mu-opioid cells, Fluo-4 calcium fluorescence, at 10 µM; active compounds read high
[17] = nonspecific potentiation of DAMGO calcium response – cell-based, HEK293 mu-opioid receptor line, counter-screen for TRPC4 allosteric potentiator project, confirmation (AID 449724;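 active means calcium signal rise more than 3 SD above the low-dose agonist control mean, in both duplicate plates and the primary screen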); settings: HEK293 mu-opioid receptor cells, Fluo-4 calcium flux, at 10 µM, compound added before EC20 DAMGO stimulus; active compounds read high

Short transient receptor potential channel 4 (Mus musculus), sequence (Q9QUQ5 whole entry, looked up): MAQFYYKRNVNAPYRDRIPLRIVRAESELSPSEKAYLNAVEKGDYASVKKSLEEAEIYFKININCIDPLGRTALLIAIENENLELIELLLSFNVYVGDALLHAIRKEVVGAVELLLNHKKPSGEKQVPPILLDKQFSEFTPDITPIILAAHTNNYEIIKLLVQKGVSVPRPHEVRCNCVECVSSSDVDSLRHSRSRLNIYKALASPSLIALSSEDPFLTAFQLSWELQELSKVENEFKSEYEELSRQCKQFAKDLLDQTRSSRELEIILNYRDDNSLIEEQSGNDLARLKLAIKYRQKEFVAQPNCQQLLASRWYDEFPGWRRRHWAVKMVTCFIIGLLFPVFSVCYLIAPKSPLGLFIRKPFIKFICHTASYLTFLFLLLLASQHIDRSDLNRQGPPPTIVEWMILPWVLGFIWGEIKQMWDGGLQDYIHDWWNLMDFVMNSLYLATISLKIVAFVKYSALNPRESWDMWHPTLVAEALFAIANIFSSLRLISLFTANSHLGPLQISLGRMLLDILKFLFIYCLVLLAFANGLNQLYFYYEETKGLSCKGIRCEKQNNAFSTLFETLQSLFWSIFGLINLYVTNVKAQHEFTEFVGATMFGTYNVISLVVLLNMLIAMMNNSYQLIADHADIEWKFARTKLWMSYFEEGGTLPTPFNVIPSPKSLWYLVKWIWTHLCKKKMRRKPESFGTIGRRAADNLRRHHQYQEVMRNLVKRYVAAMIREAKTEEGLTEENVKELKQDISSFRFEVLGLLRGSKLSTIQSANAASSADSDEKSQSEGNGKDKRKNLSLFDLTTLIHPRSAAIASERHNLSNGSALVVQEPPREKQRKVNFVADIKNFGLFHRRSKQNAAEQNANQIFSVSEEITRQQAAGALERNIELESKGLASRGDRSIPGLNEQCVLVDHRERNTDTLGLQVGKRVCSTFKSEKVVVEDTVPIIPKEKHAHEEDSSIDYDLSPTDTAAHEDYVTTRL
Short transient receptor potential channel 6 (Mus musculus), sequence (Q61143 whole entry, looked up): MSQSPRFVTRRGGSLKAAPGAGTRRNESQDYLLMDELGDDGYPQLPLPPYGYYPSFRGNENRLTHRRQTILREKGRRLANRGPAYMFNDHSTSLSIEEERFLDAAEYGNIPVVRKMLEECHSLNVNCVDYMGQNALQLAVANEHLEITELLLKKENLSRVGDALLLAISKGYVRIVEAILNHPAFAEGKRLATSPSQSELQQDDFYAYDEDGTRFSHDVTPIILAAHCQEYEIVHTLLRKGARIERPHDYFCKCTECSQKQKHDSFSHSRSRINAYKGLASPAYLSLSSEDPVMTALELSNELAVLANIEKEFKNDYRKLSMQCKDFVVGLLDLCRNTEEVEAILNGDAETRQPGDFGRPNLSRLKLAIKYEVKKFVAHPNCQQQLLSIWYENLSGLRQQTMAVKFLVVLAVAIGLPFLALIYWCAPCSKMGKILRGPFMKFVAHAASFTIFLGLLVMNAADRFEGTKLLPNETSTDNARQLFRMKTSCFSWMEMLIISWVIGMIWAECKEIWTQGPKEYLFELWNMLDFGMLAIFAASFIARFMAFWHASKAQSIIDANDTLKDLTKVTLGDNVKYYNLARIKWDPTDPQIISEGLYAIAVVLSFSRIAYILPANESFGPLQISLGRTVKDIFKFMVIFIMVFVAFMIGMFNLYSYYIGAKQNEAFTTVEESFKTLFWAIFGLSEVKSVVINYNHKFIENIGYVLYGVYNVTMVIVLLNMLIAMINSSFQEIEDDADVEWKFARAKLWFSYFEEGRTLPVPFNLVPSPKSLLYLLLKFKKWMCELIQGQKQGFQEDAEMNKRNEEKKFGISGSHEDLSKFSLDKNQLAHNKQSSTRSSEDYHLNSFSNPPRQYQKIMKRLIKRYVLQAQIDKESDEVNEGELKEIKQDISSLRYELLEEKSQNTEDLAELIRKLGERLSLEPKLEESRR

O=S(=O)(NCCSc1nnc(-c2ccco2)n1-c1ccccc1)c1ccccc1
inactive: outcome [1] | outcome [2] | outcome [3] | outcome [4] | outcome [5] | outcome [6] | outcome [7] | outcome [8] | outcome [9] | outcome [10] | outcome [11] | outcome [12] | outcome [13] | outcome [14] | outcome [15] | outcome [16] | outcome [17]

CC(C)(C)NC(=S)N/N=C\c1ccc(-c2ccc([N+](=O)[O-])cc2)o1
inactive: outcome [1] | outcome [2] | outcome [3] | outcome [4] | outcome [5] | outcome [6] | outcome [7] | outcome [8] | outcome [9] | outcome [10] | outcome [11] | outcome [13] | outcome [14] | outcome [16] | outcome [17]
active: potentiation, percent of control [12] 142% | potentiation [15] 15.4%

Cc1ccc(-c2nn(-c3ccccc3)cc2C(=O)Nc2ccc(C(=O)O)cc2)cc1
inactive: outcome [1] | outcome [2] | outcome [3] | outcome [4] | outcome [5] | outcome [6] | outcome [7] | outcome [8] | outcome [9] | outcome [10] | outcome [11] | outcome [12] | outcome [13] | outcome [14] | outcome [15] | outcome [16] | outcome [17]

COc1ccc(C(=O)NNC(=O)CN2CCC(n3nnc4cc(C)ccc43)CC2)cc1
inactive: outcome [1] | outcome [2] | outcome [5] | outcome [6] | outcome [7] | outcome [8] | outcome [9] | outcome [10] | outcome [11] | outcome [12] | outcome [13] | outcome [14] | outcome [15] | outcome [16] | outcome [17]
active: potentiation [3] 15% | potentiation [4] 28%

CCOC(=O)C(=NC1CCS(=O)(=O)C1)NNc1ccccc1Cl (stereo not given)
active: potentiation [4] 85% | potentiation [15] 64.7%
inactive: outcome [1] | outcome [2] | outcome [3] | outcome [5] | outcome [6] | outcome [7] | outcome [8] | outcome [9] | outcome [10] | outcome [11] | outcome [12] | outcome [13] | outcome [14] | outcome [16] | outcome [17]

CC(C)C(=O)N1CCN(c2nc(-c3ccccc3)c3c(c2C#N)CCCC3)CC1
inactive: outcome [1] | outcome [2] | outcome [3] | outcome [5] | outcome [6] | outcome [7] | outcome [8] | outcome [9] | outcome [10] | outcome [11] | outcome [12] | outcome [13] | outcome [14] | outcome [16] | outcome [17]
active: potentiation [4] 26% | potentiation [15] 29.4%

C1CCN(c2nc(N3CCCCC3)nc(N3CCNCC3)n2)CC1
active: potentiation [15] 8.18%
inactive: outcome [1] | outcome [2] | outcome [3] | outcome [4] | outcome [5] | outcome [6] | outcome [7] | outcome [8] | outcome [9] | outcome [10] | outcome [11] | outcome [12] | outcome [13] | outcome [14] | outcome [16] | outcome [17]

CN(C(=O)COC(=O)c1sc2ccccc2c1Cl)C1CCCCC1
inactive: outcome [1] | outcome [2] | outcome [3] | outcome [5] | outcome [6] | outcome [7] | outcome [8] | outcome [9] | outcome [10] | outcome [11] | outcome [12] | outcome [13] | outcome [14] | outcome [16] | outcome [17]
active: potentiation [4] 36% | potentiation [15] 64.8%

CCc1ccc(OCC(=O)NC2CCCCC2)c(Br)c1
inactive: outcome [1] | outcome [2] | outcome [3] | outcome [5] | outcome [6] | outcome [7] | outcome [8] | outcome [9] | outcome [10] | outcome [11] | outcome [12] | outcome [13] | outcome [14] | outcome [16] | outcome [17]
active: potentiation [4] 46% | potentiation [15] 135%

CCCC1=C(C(=O)OCC)C(c2cc(Cl)cc(OC)c2OCC(=O)OCC)NC(=O)N1 (stereo not given)
inactive: outcome [1] | outcome [2] | outcome [3] | outcome [5] | outcome [6] | outcome [7] | outcome [8] | outcome [9] | outcome [10] | outcome [11] | outcome [12] | outcome [13] | outcome [14] | outcome [16] | outcome [17]
active: potentiation [4] 22% | potentiation [15] 5.72%

CC(C)Cn1c(O)c(N=NC(=O)c2cccc(S(=O)(=O)N3CCCCC3)c2)c2ccccc21
active: potentiation [4] 15%
inactive: outcome [1] | outcome [2] | outcome [3] | outcome [5] | outcome [6] | outcome [7] | outcome [8] | outcome [9] | outcome [10] | outcome [11] | outcome [12] | outcome [13] | outcome [14] | outcome [15] | outcome [16] | outcome [17]

CC(=O)N1CC(c2ccccc2)C(c2ccc(Cl)cc2)=N1 (stereo not given)
inactive: outcome [1] | outcome [2] | outcome [3] | outcome [4] | outcome [5] | outcome [6] | outcome [7] | outcome [8] | outcome [9] | outcome [10] | outcome [11] | outcome [12] | outcome [13] | outcome [14] | outcome [15] | outcome [16] | outcome [17]

CCOC(=O)C(CCCCCOc1ccc([N+](=O)[O-])cc1)C(=O)OCC
active: potentiation [4] 10%
inactive: outcome [1] | outcome [2] | outcome [3] | outcome [5] | outcome [6] | outcome [7] | outcome [8] | outcome [9] | outcome [10] | outcome [11] | outcome [12] | outcome [13] | outcome [14] | outcome [15] | outcome [16] | outcome [17]

CC(C)CCn1c(Sc2nc3ccccc3o2)nc2c1c(=O)[nH]c(=O)n2C
inactive: outcome [1] | outcome [2] | outcome [3] | outcome [5] | outcome [6] | outcome [7] | outcome [8] | outcome [9] | outcome [10] | outcome [11] | outcome [12] | outcome [13] | outcome [14] | outcome [16] | outcome [17]
active: potentiation [4] 13% | potentiation [15] 45%

CCc1ccc(OCc2ccc(C(=O)NCc3ccccn3)o2)cc1
active: potentiation [4] 19%
inactive: outcome [1] | outcome [2] | outcome [3] | outcome [5] | outcome [6] | outcome [7] | outcome [8] | outcome [9] | outcome [10] | outcome [11] | outcome [12] | outcome [13] | outcome [14] | outcome [15] | outcome [16] | outcome [17]
